Assay [1] is described as follows: antimalarial activity against Dd2 strain (AID 2302;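 active = growth inhibition above 50% at the single 2 µM test dose, taken to imply half-maximal potency below 2 µM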;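 also: 0% = DMSO untreated growth and 100% = chloroquine plus artemisinin killed control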). As to conditions: P. falciparum Dd2 in RBCs, LDH growth readout, 72 h; at 2 µM; active compounds read high.
Assay [2] can be described thus: HepG2 cytotoxicity, primary screen, cytotoxicity control for P. falciparum antimalarial project, cell-based, ATP luminescence (AID 2303;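 active = inhibition above 50%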;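 also: 0% = DMSO wells and 100% = digitonin-killed cells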). The following applies: HepG2 viability, 24-48 h, at 10 µM, active compounds read high.
In assay [3] the target is L-lactate dehydrogenase (Plasmodium falciparum (isolate CDC / Honduras)) (UniProt Q27743). The assay can be described thus: PfLDH activity inhibition – cell lysate, 3D7 strain, counter-screen for P. falciparum growth inhibition project (AID 2304).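 Also: 0% = vehicle and 100% = reference inhibitor.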 As to conditions: P. falciparum 3D7 crude extract, LDH APAD/NBT absorbance; at 2 µM; active compounds read high.
Assay [4] in a line: inhibition of 3D7 malaria parasite growth – strain 3D7 (AID 2306).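 Also: 0% = DMSO wells and 100% = chloroquine plus artemisinin control wells.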 As to conditions: P. falciparum 3D7 erythrocytic growth, LDH absorbance, 72 h; at 2 µM; active compounds read high.
The target of assay [5] is Calcium-dependent protein kinase 1 (Plasmodium falciparum (isolate 3D7)) (UniProt P62344). Nature of the assay: PfCDPK1 kinase inhibitors, biochemical, TCAMS library (AID 1159585; cut-off not given, nearly all actives have IC50 up to about 0.98 µM;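 also: inhibitors leave more ATP so luminescence rises with inhibition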). As to conditions: recombinant PfCDPK1, Kinase-Glo ATP depletion luminescence.
Assay [6] has as its target Plasmodium falciparum protein kinase 6 (PK6, PF3D7_1337100) (UniProt Q8IDW1). The assay can be described thus: PfPK6 kinase inhibitors, biochemical, TCAMS library (AID 1159586). The following applies: recombinant PfPK6, Kinase-Glo ATP depletion luminescence.
Assay [7] deals with Protein kinase 7 (PK7), Plasmodium falciparum 3D7 (PF3D7_0213400) (UniProt Q7YTF7). Nature of the assay: inhibition of Plasmodium PK7 catalytic activity – biochemical, TCAMS antimalarial set, Kinase-Glo luminescence (AID 1159587). The following applies: recombinant PfPK7, Kinase-Glo ATP depletion luminescence.
Assay [8] concerns the target Calcium-dependent protein kinase 4 (Plasmodium falciparum (isolate 3D7)) (UniProt Q8IBS5). Nature of the assay: PfCDPK4 kinase inhibitors, biochemical, TCAMS library (AID 1159588; cut-off not given, nearly all actives have IC50 up to about 0.91 µM). The following applies: recombinant PfCDPK4, Kinase-Glo ATP depletion luminescence.

Unmarked numbers belong to inactive results. For some assays here: Entries with a potency or affinity are not part of this list. The source made the active and inactive calls. Unless noted, no rule for the calls is given here.

Sequence of L-lactate dehydrogenase (Plasmodium falciparum (isolate CDC / Honduras)) (Q27743 whole entry, looked up): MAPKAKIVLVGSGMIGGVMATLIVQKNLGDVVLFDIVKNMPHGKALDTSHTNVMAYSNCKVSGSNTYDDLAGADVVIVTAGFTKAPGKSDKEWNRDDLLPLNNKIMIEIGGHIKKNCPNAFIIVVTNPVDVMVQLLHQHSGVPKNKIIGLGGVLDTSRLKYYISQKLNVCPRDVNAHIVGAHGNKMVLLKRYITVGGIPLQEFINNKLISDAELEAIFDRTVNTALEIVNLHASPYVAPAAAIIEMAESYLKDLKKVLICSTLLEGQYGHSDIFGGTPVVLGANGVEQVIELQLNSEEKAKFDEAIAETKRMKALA
Sequence of Protein kinase 7 (PK7), Plasmodium falciparum 3D7 (PF3D7_0213400) (Q7YTF7 1-343): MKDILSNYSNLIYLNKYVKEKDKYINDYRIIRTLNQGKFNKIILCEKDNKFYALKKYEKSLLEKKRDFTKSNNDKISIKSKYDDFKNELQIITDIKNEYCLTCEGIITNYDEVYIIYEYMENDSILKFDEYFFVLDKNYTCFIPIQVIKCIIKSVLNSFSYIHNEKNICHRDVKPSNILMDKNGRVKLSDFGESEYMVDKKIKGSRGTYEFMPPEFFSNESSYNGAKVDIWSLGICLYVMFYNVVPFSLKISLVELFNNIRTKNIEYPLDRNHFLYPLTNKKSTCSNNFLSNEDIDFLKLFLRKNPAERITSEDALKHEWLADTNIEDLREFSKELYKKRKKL
Sequence of Plasmodium falciparum protein kinase 6 (PK6, PF3D7_1337100) (Q8IDW1 1-305): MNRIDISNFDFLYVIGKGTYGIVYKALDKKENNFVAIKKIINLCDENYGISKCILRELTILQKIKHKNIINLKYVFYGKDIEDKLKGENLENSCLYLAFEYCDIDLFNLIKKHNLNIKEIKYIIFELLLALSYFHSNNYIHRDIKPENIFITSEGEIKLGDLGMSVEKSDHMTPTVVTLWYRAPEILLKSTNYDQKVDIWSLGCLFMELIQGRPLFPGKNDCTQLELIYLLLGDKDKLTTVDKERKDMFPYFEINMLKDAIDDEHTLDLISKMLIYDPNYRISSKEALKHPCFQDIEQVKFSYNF
Sequence of Calcium-dependent protein kinase 4 (Plasmodium falciparum (isolate 3D7)) (Q8IBS5 whole entry, looked up): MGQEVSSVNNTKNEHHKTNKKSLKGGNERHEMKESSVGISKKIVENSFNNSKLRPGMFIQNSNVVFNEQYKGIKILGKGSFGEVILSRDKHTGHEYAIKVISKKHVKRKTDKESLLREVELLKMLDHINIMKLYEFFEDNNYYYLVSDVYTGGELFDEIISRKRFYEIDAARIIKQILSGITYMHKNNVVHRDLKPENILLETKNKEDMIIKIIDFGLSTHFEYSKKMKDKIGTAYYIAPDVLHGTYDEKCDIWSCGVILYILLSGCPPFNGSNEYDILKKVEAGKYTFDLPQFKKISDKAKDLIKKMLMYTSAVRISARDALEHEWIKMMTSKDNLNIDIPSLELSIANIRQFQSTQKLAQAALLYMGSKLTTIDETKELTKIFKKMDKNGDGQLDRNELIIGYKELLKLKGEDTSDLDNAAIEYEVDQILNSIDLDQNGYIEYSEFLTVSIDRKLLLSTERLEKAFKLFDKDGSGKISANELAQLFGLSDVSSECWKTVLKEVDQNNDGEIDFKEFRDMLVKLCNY
Sequence of Calcium-dependent protein kinase 1 (Plasmodium falciparum (isolate 3D7)) (P62344 whole entry, looked up): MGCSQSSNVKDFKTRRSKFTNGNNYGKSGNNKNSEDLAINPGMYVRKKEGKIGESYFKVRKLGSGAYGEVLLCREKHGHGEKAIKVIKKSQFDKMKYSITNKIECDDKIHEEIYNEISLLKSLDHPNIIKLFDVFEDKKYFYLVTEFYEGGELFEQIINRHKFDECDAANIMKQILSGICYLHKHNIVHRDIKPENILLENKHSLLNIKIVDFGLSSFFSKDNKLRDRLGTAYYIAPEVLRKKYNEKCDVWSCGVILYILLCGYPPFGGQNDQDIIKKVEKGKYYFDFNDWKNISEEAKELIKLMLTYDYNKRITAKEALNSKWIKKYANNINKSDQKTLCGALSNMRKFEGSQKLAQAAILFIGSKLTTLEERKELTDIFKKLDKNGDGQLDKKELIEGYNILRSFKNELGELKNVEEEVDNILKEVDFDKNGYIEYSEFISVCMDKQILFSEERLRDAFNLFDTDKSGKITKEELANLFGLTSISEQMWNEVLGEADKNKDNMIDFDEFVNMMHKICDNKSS

`CCOc1ccc2nc3cc([N+](=O)[O-])ccc3c(N)c2c1`: the growth inhibition was 100% (active) in assay [1] and 99% (active) in assay [4]. Also, the inhibition is 67% (active) in assay [2] and 3% in assay [3]. Moreover, the outcome in assay [5], in assay [6], in assay [7] and in assay [8] was inactive.
As for `CNC(=O)c1ccccc1Nc1nc(Nc2cccnc2)ncc1C`, the growth inhibition in assay [1] was 90% (active); in assay [4], 93% (active). Moreover, the inhibition in assay [2] is 17%; in assay [3], 1%. Further, the outcome in assay [5], in assay [6], in assay [7] and in assay [8] was inactive.
As to `S=C(NCCCCCN1CCC(c2c[nH]c3ccccc23)CC1)Nc1cc(Cl)cc(Cl)c1`, the growth inhibition in assay [1] was 35%; in assay [4] it was 100% (active). Also, the values for the inhibition in assay [2] and in assay [3] were 25% and -4%, respectively. The result in assay [5], in assay [6], in assay [7] and in assay [8] was inactive.
As for `COc1ccc(C(=O)N2CCC(CN3CCOC(c4ccccc4)(c4ccccc4)C3)CC2)cc1`, the figures for the growth inhibition in assay [1] and in assay [4] were 96% (active) and 95% (active), respectively. The figures for the inhibition in assay [2] and in assay [3] were 19% and 5%, respectively. The result in assay [5], in assay [6], in assay [7] and in assay [8] was inactive.
For `COc1ccc2nc(C)cc(Nc3ccc(Oc4ccc(Br)c5ccccc45)c(Cl)c3)c2c1`, the figures for the growth inhibition in assay [1] and in assay [4] were 101% (active) and 100% (active), respectively. For the same molecule, the inhibition is 100% (active) in assay [2] and -3% in assay [3]. Further, the result in assay [5], in assay [6], in assay [7] and in assay [8] was inactive.
On to `COc1ccc(NC(=O)c2ccc(OCCCCCCCOc3ccc(C(=O)Nc4ccc(OC)c(N5CCN(C)CC5)c4)cc3)cc2)cc1N1CCN(C)CC1`, for which the growth inhibition in assay [1] is 91% (active); in assay [4], 96% (active). Moreover, the inhibition in assay [2] was 98% (active); in assay [3], -5%. In addition, the result in assay [5], in assay [6], in assay [7] and in assay [8] was inactive.
In the case of `CCN(CC)CCN(Cc1ccc(-c2ccc(C(F)(F)F)cc2)cc1)C(=O)Cn1c(CCc2cccc(F)c2F)nc(=O)c2ccc(F)cc21`, the growth inhibition in assay [1] is 41%; in assay [4], 98% (active). The results for the inhibition in assay [2] and in assay [3] were 14% and 3%, respectively. Further, the outcome in assay [5], in assay [6], in assay [7] and in assay [8] was inactive.
Consider `Cc1ccc2nc(C)cc(NN=Cc3ccc([N+](=O)[O-])o3)c2c1`, for which the growth inhibition is 99% (active) in assay [1] and 101% (active) in assay [4]. Further, the inhibition in assay [2] was 15%; in assay [3] it was -4%. For the same molecule, the outcome in assay [5], in assay [6], in assay [7] and in assay [8] was inactive.
As to `Cc1cc2c(NC(=O)NC3CCN(Cc4ccc(Cl)c(Cl)c4)CC3)cccc2cn1`, the growth inhibition was 41% in assay [1] and 100% (active) in assay [4]. Moreover, the figures for the inhibition in assay [2] and in assay [3] were 11% and -2%, respectively. In addition, the outcome in assay [5], in assay [6], in assay [7] and in assay [8] was inactive.
As for `O=c1cnc2ccc(F)cc2n1CCN1CCC(NCc2cc(-c3ccccc3)cs2)CC1`, the figures for the growth inhibition in assay [1] and in assay [4] were 14% and 91% (active), respectively. Further, the inhibition in assay [2] is -5%; in assay [3], -2%. Also, the outcome in assay [5], in assay [6], in assay [7] and in assay [8] was inactive.
For `COc1ccc(Nc2nc(NC3CCCC3)cc(-c3ccc(OC)cc3)n2)cc1`, the growth inhibition was 15% in assay [1] and 86% (active) in assay [4]. The inhibition in assay [2] is 12%; in assay [3], 2%. In addition, the result in assay [5], in assay [6], in assay [7] and in assay [8] was inactive.
Take `CCOc1cc(C(=O)N[C@@H](Cc2ccccc2)[C@H](O)CNCc2cccc(OC)c2)cc(N2CCCCS2(=O)=O)c1`: the growth inhibition in assay [1] was 94% (active); in assay [4], 97% (active). Also, the inhibition in assay [2] and in assay [3] was 3% each time. Further, the result in assay [5], in assay [6], in assay [7] and in assay [8] was inactive.
Take `COc1ccc2cc(C=NNc3nc4ccccc4[nH]3)c(Cl)nc2c1`: the growth inhibition was 90% (active) in assay [1] and 100% (active) in assay [4]. The inhibition is 2% in assay [2] and -2% in assay [3]. Moreover, the outcome in assay [5], in assay [6], in assay [7] and in assay [8] was inactive.
Consider `O=C(/C=C/c1ccc(Cl)c(Cl)c1)NCCCCCN1CCC(NC(=O)c2ccc3ccccc3c2)CC1`, for which the growth inhibition was 20% in assay [1] and 87% (active) in assay [4]. Further, the results for the inhibition in assay [2] and in assay [3] were 8% and -2%, respectively. Further, the outcome in assay [5], in assay [6], in assay [7] and in assay [8] was inactive.
With `Cc1[nH]c(C)c(-c2ccc(CCc3ccc(F)cc3F)cc2)c(=O)c1Cl`, the growth inhibition was 97% (active) in assay [1] and 98% (active) in assay [4]. Also, the inhibition in assay [2] was 5%; in assay [3], -4%. Also, the result in assay [5], in assay [6], in assay [7] and in assay [8] was inactive.
Take `COc1cccc(NC(=O)CSc2nc(-c3ccccc3Cl)ns2)c1`: the growth inhibition in assay [1] was 100% (active); in assay [4] it was 99% (active). Besides, the inhibition in assay [2] was 7%; in assay [3], 2%. Moreover, the outcome in assay [5], in assay [6], in assay [7] and in assay [8] was inactive.
Take `COc1ccc(-c2cnc3[nH]cc(-c4ccc(C(=O)O)cc4)c3c2)cn1`: the values for the growth inhibition in assay [1] and in assay [4] were 99% (active) and 95% (active), respectively. Besides, the inhibition is 35% in assay [2] and -1% in assay [3]. Also, the result in assay [5], in assay [6], in assay [7] and in assay [8] was inactive.
Regarding `COc1ccc2nc(-c3cc(-c4ccc(NC(=O)CN5CCOCC5)cc4)cnc3N)[nH]c2c1`, the growth inhibition was 72% (active) in assay [1] and 100% (active) in assay [4]. The figures for the inhibition in assay [2] and in assay [3] were 52% (active) and -4%, respectively. Further, the outcome in assay [5], in assay [6], in assay [7] and in assay [8] was inactive.
Take `Cc1nccn1CCNC(=O)CN1CCC2(CCC1=O)CC(=O)c1ccccc1O2` (configuration not stated): the growth inhibition was 4% in assay [1] and 98% (active) in assay [4]. Moreover, the inhibition was -7% in assay [2] and 7% in assay [3]. For the same molecule, the outcome in assay [5], in assay [6], in assay [7] and in assay [8] was inactive.

The values above are taken from PubChem BioAssay.
